Screens deposited in PubChem by several laboratories.
Most compounds without a hit are left out; they make up all but 3.5% or so of the library.
Myeloid diff 2: compounds promoting myeloid differentiation; ER-HoxA9 myeloid progenitors, lysozyme-GFP differentiation, flow cytometry; calls only at 10 µM; 360,000 tested, 1% active; AID 624256;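 active = normalized GFP-positive differentiation at or above the plate's own cutoff, the solvent-only control mean plus 3 SD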;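 also: cells exposed to compound for four days before flow analysis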
SKN-1 inh: blocks SKN-1 activity in C. elegans | C. elegans VP596 Pgst-4::GFP/RFP ratio, acrylamide-induced, 24 h | inhibition, % at 21.8 µM | 360,000 tested, 0.49% active | AID 624304;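 active = interference check ratio from 0.5 to 1.5 plus GFP to RFP signal ratio inhibition reaching or exceeding a fixed threshold, cut at about 30% in these data, passing the limit was not always enough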
ATG4B inh: blocks human ATG4B protease cleavage of LC3 substrate; inhibition, % at 8.33 µM; ATG4B cleavage of LC3-PLA2, NBD-HPC fluorescence, 1 h; 340,000 tested, 0.51% active; in the data active = inhibition above about 40%
Target sequence (Q9Y4P1 whole entry, looked up): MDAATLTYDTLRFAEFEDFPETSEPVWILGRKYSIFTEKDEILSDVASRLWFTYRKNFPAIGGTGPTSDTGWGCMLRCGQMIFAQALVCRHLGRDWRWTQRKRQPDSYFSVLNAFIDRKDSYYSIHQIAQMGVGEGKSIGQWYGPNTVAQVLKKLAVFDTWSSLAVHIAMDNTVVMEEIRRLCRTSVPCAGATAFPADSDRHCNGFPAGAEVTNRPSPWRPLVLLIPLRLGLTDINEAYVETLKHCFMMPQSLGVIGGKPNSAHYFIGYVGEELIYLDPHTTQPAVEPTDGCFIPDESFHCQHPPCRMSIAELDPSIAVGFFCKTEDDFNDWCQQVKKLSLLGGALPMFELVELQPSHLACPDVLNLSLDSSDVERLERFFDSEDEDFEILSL
CHRM1 antagonist: human CHRM1 antagonism | P11229 | CHO-K1 hM1, Fluo-8 calcium fluorescence, ACh EC80 antagonist | inhibition, % at 3 µM | 360,000 tested, 1.3% active | AID 588852;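 active = percent inhibition above its own plate's cutoff, namely the mean of that plate's compound wells plus 3 SD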;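 also: peak over basal fluorescence ratio during 140 s after agonist addition; 0% = ACh EC80 plus DMSO and 100% = DMSO alone without agonist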
M1 ag: human M1 muscarinic receptor agonism; P11229; CHO-K1 hM1, Fluo-8 calcium fluorescence, agonist mode; 0% DMSO, 100% acetylcholine EC100; activation, % at 3 µM; 360,000 tested, 0.33% active; AID 588814;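 active = activation above the run's mean compound activation plus 3 SD, cut at about 16% in these data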;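 also: peak over basal fluorescence ratio within a 140 s kinetic read after compound addition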
CHRM1 PAM: potentiates human M1 receptor response to acetylcholine | CHO-K1 hM1, Fluo-8 calcium fluorescence, ACh EC20; 0% = ACh EC20, 100% = maximal ACh | activation, % at 3 µM | 360,000 tested, 0.088% active; in the data active = activation above about 19%, passing the limit was not always enough
Myeloid diff: compounds promoting myeloid differentiation; shares compounds with Myeloid diff 2; ER-HoxA9 myeloid progenitors, GFP/Mac1 double-positive flow; calls only; 2,300 tested, 2% active; AID 651706;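 active = share of green or green-and-red cells above 9 and 9% in run 1 or 4 and 3% in run 2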
GFP autofluor: flagged as fluorescent in myeloid differentiation counter-screen; shares compounds with Myeloid diff 2; ER-HoxA9 myeloid progenitors, no estrogen, GFP autofluorescence flow cytometry; vehicle wells 0%, positive control 100%; fluorescence response, % (test concentration not listed); 2,300 tested, 7.4% active;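 active = over 5% cells positive for green fluorescent reporter, or over 2% positive for both it and APC stain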;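 also: range taken on the double positive population between DMSO and positive control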
Starred values were filed as active, the others as inactive.

CCN(CC)S(=O)(=O)c1cccc(C(=O)Nc2ccc3c(c2)OCO3)c1 was read as Myeloid diff 2 inactive, SKN-1 inh 2, ATG4B inh -8, CHRM1 antagonist 2, M1 ag -5, CHRM1 PAM -1, Myeloid diff inactive and GFP autofluor 0.
Screening N#Cc1nc(-c2cccs2)oc1NCc1ccco1 returned Myeloid diff 2 inactive, SKN-1 inh 12, ATG4B inh -2, CHRM1 antagonist -6, M1 ag -4, CHRM1 PAM 2, Myeloid diff inactive and GFP autofluor 0.
`COC(=O)C1(C(=O)OC)CCCCN(S(=O)(=O)c2ccc(C)cc2)CCC1` gave Myeloid diff 2 inactive and SKN-1 inh -3.
`Cc1ccc(S(=O)(=O)c2cc3c(=O)n4ccccc4nc3n(Cc3ccco3)c2=N)cc1` gave Myeloid diff 2 inactive, SKN-1 inh 16, ATG4B inh -4, CHRM1 antagonist -13, M1 ag -6, CHRM1 PAM 12, Myeloid diff inactive and GFP autofluor 0.
For CCC(C)c1ccccc1NC(=O)COc1ccc(-n2cnnn2)cc1 (centres undefined) the results were Myeloid diff 2 inactive, SKN-1 inh 1, ATG4B inh -38, CHRM1 antagonist -5, M1 ag 2 and CHRM1 PAM 15.
O=c1[nH][nH]cc1C=Nc1ccccc1O was read as Myeloid diff 2 active, SKN-1 inh -14, ATG4B inh 6, CHRM1 antagonist -1, M1 ag 0, CHRM1 PAM 6, Myeloid diff active and GFP autofluor 0.
Screening Cn1cc(S(=O)(=O)N2CCCC2)cc1C(=O)O returned Myeloid diff 2 inactive, SKN-1 inh -8, ATG4B inh -3, CHRM1 antagonist 2, M1 ag -1 and CHRM1 PAM 1.
C#CC[N+]1(CC#Cc2cccc(C)c2)CCCCC1 was read as Myeloid diff 2 inactive, SKN-1 inh 9, ATG4B inh 2, CHRM1 antagonist 4, M1 ag -13, CHRM1 PAM 0, Myeloid diff inactive and GFP autofluor 0.
`CSC1=NSC2=NC(=O)/C(=C/c3coc4ccc(O)cc4c3=O)C(=N)N12` gave Myeloid diff 2 active, SKN-1 inh 13, ATG4B inh 15, CHRM1 antagonist 34*, M1 ag 42*, CHRM1 PAM -26, Myeloid diff inactive and GFP autofluor 2.
For CCOC(=O)c1cc2sccc2n1CC(=O)N1CCCc2ccccc21 the results were Myeloid diff 2 active, SKN-1 inh 10, ATG4B inh 3, CHRM1 antagonist 4, M1 ag -6, CHRM1 PAM -9, Myeloid diff inactive and GFP autofluor 0.
`O=C(Cc1cccc(NC(=O)C2CCN(C(=O)C3CCCCC3)CC2)c1)Nc1cccc(C(=O)N2CCOCC2)c1` gave Myeloid diff 2 inactive, SKN-1 inh 23, ATG4B inh -9, CHRM1 antagonist -13, M1 ag -9 and CHRM1 PAM 8.
`O=C(NC1CCCC1)c1cnn2c(C(F)(F)F)cc(-c3ccco3)nc12` gave Myeloid diff 2 inactive, SKN-1 inh 21, ATG4B inh 3, CHRM1 antagonist -1, M1 ag -6 and CHRM1 PAM -1.
For CCC(CC)C(=O)N1CCN(Cc2ccc3c(c2)OCO3)CC1 the results were Myeloid diff 2 inactive, SKN-1 inh 3, ATG4B inh -3, CHRM1 antagonist -10, M1 ag -6, CHRM1 PAM 6, Myeloid diff inactive and GFP autofluor 2.
Screening CCN(CC)CCCNC(=S)N(Cc1cccnc1)Cc1cc2cc(C)ccc2[nH]c1=O returned Myeloid diff 2 inactive, SKN-1 inh -10, ATG4B inh -6, CHRM1 antagonist -13, M1 ag -7 and CHRM1 PAM 5.
For Oc1ccc(/C=C/c2ccc3ccccc3n2)cc1 the results were Myeloid diff 2 active, SKN-1 inh 25, ATG4B inh -23, CHRM1 antagonist -1, M1 ag -2, CHRM1 PAM 4, Myeloid diff inactive and GFP autofluor 20*.
Screening COC(=O)c1ccc(OC)c(OC2CCCC2)c1 returned Myeloid diff 2 inactive, SKN-1 inh 0, ATG4B inh -4, CHRM1 antagonist -10, M1 ag -4, CHRM1 PAM 3, Myeloid diff inactive and GFP autofluor 0.
`CC(=O)Nc1ccc(NC(=O)CSc2nccn2Cc2ccccc2)cc1` gave Myeloid diff 2 active, SKN-1 inh 5, ATG4B inh 2, CHRM1 antagonist -8, M1 ag -6, CHRM1 PAM 3, Myeloid diff inactive and GFP autofluor 0.
Screening CCc1nc2ccccc2c(C(=O)NCc2ccccc2)c1C returned Myeloid diff 2 inactive, SKN-1 inh -10, ATG4B inh -4, CHRM1 antagonist 3, M1 ag -6, CHRM1 PAM -1, Myeloid diff inactive and GFP autofluor 0.
Cc1ccccc1N1C(=O)C(Cc2ccc(F)cc2)S/C1=C(\C#N)C(N)=O (centres undefined) was read as Myeloid diff 2 inactive, SKN-1 inh -9, ATG4B inh -4, CHRM1 antagonist -3, M1 ag 5, CHRM1 PAM 1, Myeloid diff inactive and GFP autofluor 5.
`O=C(NCC(=O)N(CC1CCCO1)C(C(=O)NC1CCCCC1)c1ccccc1)c1cccs1` (centres undefined) gave Myeloid diff 2 inactive, SKN-1 inh 9, ATG4B inh -14, CHRM1 antagonist -20, M1 ag -1 and CHRM1 PAM 7.
For CC(OC(=O)c1cc(O)c2ccccc2c1O)C(=O)Nc1ccc(C(N)=O)cc1 (centres undefined) the results were Myeloid diff 2 active, SKN-1 inh 12, ATG4B inh -5, CHRM1 antagonist -10, M1 ag -1, CHRM1 PAM 5, Myeloid diff inactive and GFP autofluor 3.
COc1cc(OC)c(NC(C)C(=O)N2CCCC2)cc1Cl (centres undefined) was read as Myeloid diff 2 inactive, SKN-1 inh 13, ATG4B inh -6, CHRM1 antagonist 9, M1 ag 0 and CHRM1 PAM 10.
Screening COc1cccc(NC(=O)C(Cc2ccccc2)n2cccc2)c1 (centres undefined) returned Myeloid diff 2 inactive, SKN-1 inh -8, ATG4B inh -4, CHRM1 antagonist -8, M1 ag -4 and CHRM1 PAM 1.
`O=C(NC(=S)N1CCOCC1)c1ccc(F)cc1` gave Myeloid diff 2 inactive, SKN-1 inh -12, ATG4B inh 6, CHRM1 antagonist -1, M1 ag -2 and CHRM1 PAM 0.
